# Results from PubChem BioAssay AID1662 (Broad Institute, 2009).
# In all, about 300,000 compounds went through this assay and about 4,000 (1.3%) were called active.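 How the source made its calls: active means mean replicate score, as percent of positive control median, at least 50; inconclusive means mean below 50 but one replicate at or above 50; inactive means mean and every replicate below 50.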 For the sample, actives were picked, then their nearest neighbours and some compounds at random.
# Assay: kanamycin survival loss of SKKanGAS strain – BacTiter-Glo luminescence, streptokinase expression inhibitor project, primary screen (AID 1662);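 further: strain carries kanamycin resistance gene driven by streptokinase promoter and grows in 40 µg/ml kanamycin; loss of luminescence reflects streptokinase promoter inhibition or plain growth inhibition; 0% = median of DMSO wells and 100% = positive control at its reference dose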
# Conditions: S. pyogenes SKKanGAS, kanamycin growth, 6 h, at 7.5 µM, stronger effect = higher value
row,SMILES,inhibition
1,CCOC(=O)c1oc2ccccc2c1NC(=O)c1cccs1,-5.47% (inactive)
2,CC(C)Oc1ccc(S(=O)(=O)N2CCOCC2)cc1NC(=O)C1CSC2(C)CCC(=O)N12 (stereo not drawn),12% (inactive)
3,COc1ccc(C(=O)Nc2ccc(C3(C#N)CCCC3)cc2)cc1OC,0.181% (inactive)
4,CNC(=S)NNC(=O)c1ccc(N(C)C)cc1,-13.5% (inactive)
5,Cc1cccc(C(=O)Nc2ccccc2-c2nnn(CC(=O)Nc3ccc4c(c3)OCCO4)n2)c1,59.1% (active)
6,CCOC(=O)c1sc(=S)n2c1[nH]c(=O)c1ccc(C(=O)OC)cc12,66.6% (active)
7,Cc1cc(C(F)(F)F)nn1-c1nc(-c2ccco2)cc(C(F)(F)F)n1,7.56% (inactive)
8,CCCCCCn1cc(C(=O)O)c(=O)c2cc(F)c(N3CCCCC3)cc21,10% (inactive)
9,N#Cc1c(-c2ccccc2)nc(SCc2cccc(C(F)(F)F)c2)[nH]c1=O,67.4% (active)
10,Oc1ccc2ccccc2c1N=Nc1nccs1,106% (active)
11,Cc1[nH]n(-c2cccc(Cl)c2)c(=O)c1-c1ccc(Cl)cc1,39.1% (inactive)
12,CCC(=O)c1ccc(OCC(=O)Nc2ccc3nc(C)sc3c2)cc1,-10.4% (inactive)
13,Oc1ccccc1C=NC1CCCCC1N=Cc1ccccc1O (stereo not drawn),-8.77% (inactive)
14,O=c1[nH]c(CSc2ccccc2)nc2c1oc1ccccc12,-3.16% (inactive)
15,COc1cccc(/C=N/Nc2ncc(C(F)(F)F)cc2Cl)c1O,95.9% (active)
16,COc1ccccc1-c1nnc(NC(=O)c2ccc3ncsc3c2)o1,20% (inactive)
17,COc1cc(C(=O)OC(C)C(=O)NCC2CCCCC2)cc(NC(=O)c2ccco2)c1OC (stereo not drawn),-4.57% (inactive)
18,CCNC(=O)c1cnn(-c2ccccc2)c1-c1ccccc1,-2.93% (inactive)
19,O=C(CSc1ccc(-c2ccc(Br)cc2)nn1)NCC1CCCO1 (stereo not drawn),-6.3% (inactive)
20,O=C(NCc1cccnc1)Nc1cccc(NC(=O)NCc2cccnc2)c1F,-0.181% (inactive)
21,C/[N+]([O-])=C\c1ccc([N+](=O)[O-])o1,1.43% (inactive)
22,COc1cc2c(cc1OC)C(c1cccc([N+](=O)[O-])c1)=NCC2,-3.25% (inactive)
23,OCc1ccc(-c2ccccc2)c(-c2ccccc2)c1,-11.9% (inactive)
24,CCCCn1c(SCC(=O)NCC2CCCO2)nc2ccc(N3CCOCC3)cc2c1=O (stereo not drawn),2.53% (inactive)

row,SMILES,inhibition
1,O=C(OCC(=O)c1c[nH]c2ccccc12)c1cccc(O)c1,-11.7% (inactive)
2,COc1ccc(Oc2cn[nH]c2-c2ccc(OC)cc2O)cc1,13.6% (inactive)
3,CCCCCn1c(SCCC(C)C)nc2c1c(=O)[nH]c(=O)n2C,26.4% (inactive)
4,Cc1nc2c(-c3ccccc3)c(C)[nH]n2c(=O)c1Cl,18.8% (inactive)
5,O=C(NNc1ccccc1Cl)C(O)(c1cccc(C(F)(F)F)c1)c1cccc(C(F)(F)F)c1,98.2% (active)
6,COc1cc(NS(=O)(=O)c2ccc(N/C=C(\C=O)c3nc4cc(Cl)ccc4o3)cc2)nc(OC)n1,22% (inactive)
7,Cc1ccc(Cl)cc1N1CCN(C(=O)c2cccc3c(=O)c(C)c(-c4ccccc4)oc23)CC1,52.6% (active)
8,COC(=O)c1ccc(C(=O)OC)c(NC(=S)N2CCN(c3cc(Cl)ccc3C)CC2)c1,14.5% (inactive)
9,Cc1ccccc1NC(=O)CSc1nc2ccc(Nc3nc(N4CCOCC4)nc(N4CCOCC4)n3)cc2s1,15.9% (inactive)
10,COc1ccc(C(=O)NC2CC2)cc1OC1CCN(Cc2cnn(C)c2)CC1,7.48% (inactive)
11,Cc1ccccc1NCC(=O)N/N=C\c1ccc([N+](=O)[O-])s1,7.47% (inactive)
12,COc1ccc(CCNC(=O)C(=O)Nc2ccc3nc4n(c(=O)c3c2)CCCCC4)cc1OC,58.4% (active)
13,O=C(N/N=C/c1ccc([N+](=O)[O-])o1)c1cn(-c2ccccc2)nc1-c1ccc(F)cc1,85.5% (active)
14,COC(=O)c1ccc([C@@H](O)[C@H](C)C(=O)CC(=O)OC(C)(C)C)cc1,-0.38% (inactive)
15,CCO[C@@H]1OC(C(N)=O)=C[C@H](c2ccc(Br)cc2)[C@H]1CCCO,0.82% (inactive)
16,COc1cccc2sc(Nc3nc(C)c(C(C)=O)s3)nc12,53.7% (active)
17,Cc1cc(C)cc(C(=O)NC2C(=O)N3C(C(=O)O)=C(CSc4nnc(C)s4)CSC23)c1 (stereo not drawn),96.4% (active)
18,COCC1CCCN(C(=O)c2ccc3oc(C(C)C)nc3c2)C1 (stereo not drawn),-3.17% (inactive)
19,O=C(Nc1ccc2ccccc2c1)/C(=C/c1cccc(Br)c1)NC(=O)c1ccco1,14.5% (inactive)
20,O=c1[nH][nH]c(C(F)(F)F)c1C=NCc1ccccc1Cl,-1.93% (inactive)
21,CC(=O)Nc1ccc(Nc2ncnc3c2nnn3Cc2ccccc2Cl)cc1,1.15% (inactive)
22,COc1ccc2[nH]c3c(=O)n(Cc4ccco4)cnc3c2c1,17.1% (inactive)
23,COc1cc2nc(CN(C)Cc3ccc(F)cc3)[nH]c(=O)c2cc1OC,16.4% (inactive)
24,CCOc1ccc(C(=O)NC(=S)Nc2ccc(NC(=O)C(C)C)cc2)cc1[N+](=O)[O-],19.7% (inactive)

row,SMILES,inhibition
1,CC(=O)NC(Cc1c[nH]c2ccccc12)C(=O)O (stereo not drawn),4.27% (inactive)
2,COc1ccc(S(=O)(=O)N2CCCCC2)cc1NC(=O)C1CC(=O)N(c2ccc3c(c2)OCCO3)C1 (stereo not drawn),14.5% (inactive)
3,C/C(=N\NC(=O)c1cccc([N+](=O)[O-])c1)c1cccnc1,-2.34% (inactive)
4,COc1cc(-c2cc(C(=O)OCC(=O)Nc3ccc4c(c3)OCO4)c3ccccc3n2)cc(OC)c1OC,13.9% (inactive)
5,Oc1ccc(/C=N/N(Cc2ccccc2)c2ccccc2)cc1,77.6% (active)
6,CC(NS(=O)(=O)c1ccc(Br)cc1)C(=O)NCC1CCCO1 (stereo not drawn),-0.664% (inactive)
7,Clc1nc(NC2CCCC2)nc(N2CCOCC2)n1,3.5% (inactive)
8,COc1ccccc1/C=N/Nc1nc(C)c(C(C)=O)s1,-9.03% (inactive)
9,CCOc1ccc2nc(Nc3nc4ccc(NC(C)=O)cc4s3)sc2c1,62.6% (active)
10,CC1CCc2[nH]c3ccc(C(=O)N(C)CC(=O)Nc4cccc(F)c4)cc3c2C1 (stereo not drawn),-8.76% (inactive)
11,CCCCc1nc(NCCN)c(C#N)c2c1CSC(C)(C)C2,-15.3% (inactive)
12,N=c1c2c(-c3ccccc3)c(-c3ccccc3)n(Cc3ccccc3)c2ncn1CCCO,-1.98% (inactive)
13,CC(Oc1ccc2ccccc2c1)C(=O)NNC(=S)NC(=O)c1ccco1 (stereo not drawn),128% (active)
14,N#CC1(NC(=O)COC(=O)Cc2n[nH]c(=O)c3ccccc23)CCCCC1,-3.3% (inactive)
15,NC(N)=N/N=C/c1ccc(OCc2ccc(Cl)cc2Cl)cc1,50.8% (active)
16,C#CCNC(=O)C1=C[C@@H](c2ccccc2)[C@H](CCCO)[C@@H](OCC)O1,0.924% (inactive)
17,Cc1cccc(C(=O)NC(=S)N(C)C2CCCCC2)c1,55.3% (active)
18,COc1ccccc1-c1nc(SC)n[nH]1,-1.68% (inactive)
19,O=C(/C=C/c1cnc2ccccc2n1)NC1CCCCCC1,2.73% (inactive)
20,O=C(COC(=O)c1ccccc1)Nc1ccccc1Sc1ccccc1,58.2% (active)
21,CS(=O)(=O)N(Cc1ccccc1Cl)c1ccc(C(=O)NCc2cccnc2)cc1,-5.28% (inactive)
22,Cc1ccc(C)c(N2CCN(C(=O)CCCCn3c(=O)[nH]c4ccccc4c3=O)CC2)c1,10.5% (inactive)
23,O=C(O)CCC(=O)Nc1ccc(OCC2CCCO2)cc1 (stereo not drawn),1.88% (inactive)
24,O=C(Cc1ccc(S(=O)(=O)N2CCOCC2)s1)N1CCN(c2ccc(C(F)(F)F)cc2[N+](=O)[O-])CC1,3.49% (inactive)

row,SMILES,inhibition
1,CN(C)CCn1c2c(c(SCC(=O)Nc3ccccc3C(F)(F)F)nc1=O)CCCC2,-16.8% (inactive)
2,COc1ccc(-c2n[nH]c(C)c2-c2ccccc2OC)c(O)c1,1.39% (inactive)
3,CCc1nnc(NC(=O)c2cccc(S(=O)(=O)N(C)c3ccc(OC)cc3)c2)s1,4.1% (inactive)
4,CCn1c(N)c(Br)c(=O)[nH]c1=O,0.526% (inactive)
5,COC(=O)CNS(=O)(=O)c1ccc(Cc2ccc(S(=O)(=O)NCC(=O)OC)cc2)cc1,0.851% (inactive)
6,O=C(CC1CCCCC1)Nc1c2c(nn1-c1ccc(F)cc1)CS(=O)(=O)C2,-9.45% (inactive)
7,O=C(/C=C/c1ccco1)Nc1cccc(-c2nc3ccccc3[nH]2)c1,16.2% (inactive)
8,CC(C)C(=O)Nc1ccc2c3c(cccc13)CC2,-4.74% (inactive)
9,O=C(CN(c1cccc(Cl)c1)S(=O)(=O)c1ccccc1)NN=C1CCCC1,6.57% (inactive)
10,CC1CC(=O)N(CC(=O)Nc2cccc(Cl)c2)c2ccccc2S1(=O)=O (stereo not drawn),-1.88% (inactive)
11,O=[N+]([O-])c1ccc(NCCCO)c(C(F)(F)F)c1,0.29% (inactive)
12,COc1ccc(N2CCN(C(C)=C3C(=O)c4ccccc4C3=O)CC2)cc1,0.489% (inactive)
13,O=C1NN(c2ccccc2)C(=O)/C1=C/c1ccc(-c2cccc(C(=O)O)c2)o1,-2.46% (inactive)
14,CN1C(=O)C2(OCCCO2)c2cc(Cl)ccc21,-1.28% (inactive)
15,COc1c(N2CCN(C(=S)Nc3ccccc3F)C(C)C2)c(F)cc2c(=O)c(C(=O)O)cn(C3CC3)c12 (stereo not drawn),104% (active)
16,CCc1c(C)c2ccc(OC3CCCCC3=O)cc2oc1=O (stereo not drawn),-6.62% (inactive)
17,O=C(CN(CC1CCCO1)C(=O)CNS(=O)(=O)c1ccc(Cl)cc1)NCc1ccccc1 (stereo not drawn),-3.12% (inactive)
18,COc1ccc(Cl)cc1C(=O)NNC(=S)NC(=O)/C=C/c1ccco1,80.2% (active)
19,O=C(Nc1ccccc1-c1nnn(CC(=O)N2CCCc3ccccc32)n1)c1cccc(Cl)c1,-0.017% (inactive)
20,CSc1ccc(CNC(=O)c2ccc(NC(=O)C3=CSCCO3)cc2)cc1,-10.5% (inactive)
21,Cn1nc(-c2ccccc2)c(CSc2cccc(Cl)c2)c1Cl,61.6% (active)
